The structures appear in SMILES notation. Among all 350,000 compounds or so, about 2,100 (0.6%) were called active. Roughly 1% stayed inconclusive and do not appear here.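 The calls were made as follows: active = activity change of -60% or lower, but not beyond a set lower limit; inconclusive = change between -60% and -40%, or beyond the set limit; inactive = change above -40%.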 The list comes from a sample in which actives are over-represented; it also holds similar structures and randomly drawn compounds.
% is scaled to controls: 0 for no effect and ±100 for the full control effect.

The target of the assay is Relaxin receptor 1 (Homo sapiens) (UniProt Q9HBX9). As to the kind of experiment: qHTS Assay for Antagonists of the Relaxin Receptor RXFP1. The note with it: HEK293-RXFP1, relaxin-stimulated cAMP HTRF, 30 min; at 57.5 µM; hits give low values. From the text: The relaxin hormone is involved in the variety of biological functions in normal tissues and diseases. The role of relaxin is well-established in female reproduction and parturition, mammary gland and endometrial development, maintenance of myometrial quiescence during pregnancy. Relaxin signaling through its G protein-coupled receptor (GPCR) RXFP1 results in ECM remodeling through regulation of collagen deposition, cell invasiveness, proliferation and overall tissue homeostasis. […] Recombinant human relaxin (rhRlx) is currently being tested in clinical trials as a protective agent in congestive heart failure, in treating severe preeclampsia, and as an anti-fibrotic agent in various organs. […] Upon relaxin binding RXFP1 activation leads to the activation of adenylate cyclase (AC) via G?s. cAMP will activate PKA, which phosphorylates many signaling proteins. Thus, detection of cAMP increase is an easy and reliable indication of relaxin receptor activation. To screen for antagonists of the relaxin receptor, a HEK293T cell line stably transfected with RXFP1 was used. RXFP1 activation by relaxin in presence of various concentrations of tested compounds was assayed by changes in cAMP levels as detected with a time-resolved fluorescence energy transfer (TR-FRET) cAMP detection kit.
Sequence of Relaxin receptor 1 (Homo sapiens) (Q9HBX9 whole entry, looked up): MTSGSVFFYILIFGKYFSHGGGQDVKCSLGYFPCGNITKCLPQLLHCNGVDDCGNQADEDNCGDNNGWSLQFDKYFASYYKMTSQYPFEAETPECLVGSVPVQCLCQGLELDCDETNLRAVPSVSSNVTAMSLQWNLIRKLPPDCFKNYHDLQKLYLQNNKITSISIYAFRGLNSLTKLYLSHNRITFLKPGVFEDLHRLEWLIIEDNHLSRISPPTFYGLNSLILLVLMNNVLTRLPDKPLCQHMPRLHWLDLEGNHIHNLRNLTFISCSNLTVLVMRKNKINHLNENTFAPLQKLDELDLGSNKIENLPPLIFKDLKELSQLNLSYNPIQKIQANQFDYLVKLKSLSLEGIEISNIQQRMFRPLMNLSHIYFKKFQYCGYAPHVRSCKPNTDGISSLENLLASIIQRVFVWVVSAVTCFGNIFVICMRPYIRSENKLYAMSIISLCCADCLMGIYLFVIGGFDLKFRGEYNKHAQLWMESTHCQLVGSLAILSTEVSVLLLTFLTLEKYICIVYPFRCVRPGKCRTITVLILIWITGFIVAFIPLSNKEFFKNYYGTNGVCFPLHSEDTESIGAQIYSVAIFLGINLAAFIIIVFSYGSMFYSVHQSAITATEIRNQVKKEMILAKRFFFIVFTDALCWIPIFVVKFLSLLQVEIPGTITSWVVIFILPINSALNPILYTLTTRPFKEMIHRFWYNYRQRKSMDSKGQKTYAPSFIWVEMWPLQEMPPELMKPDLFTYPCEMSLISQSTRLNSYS
For the primary screening, we used HTRF(R) (Homogenous Time-Resolved Fluorescence) cAMP HiRange assay (Cisbio Bioassays, 62AM6PEJ). Presence of cAMP in the cell lysate disrupts binding between the Cryptate-labeled anti-cAMP and d2-labeled cAMP pair, leading to a decrease in TR-FRET signal. The libraries were screened at two doses (57microM and 11microM), followed by a confirmation of the hits at 7-point serial dilution in the range of final concentrations [57microM - 78nM]. Data were normalized to the controls for basal activity (buffer only) and 100% activity (5 nM porcine relaxin). The EC50 values were determined from concentration-response data modeled with the standard Hill equation. NCGC Assay Protocol Summary: HiHEK (Hawaiian HEK293 LGR7 stably transfected with human RXFP1) were grown in the following media: DMEM+10%FBS+Pen/Strep + Geneticin (1mg/ml). For the assay, the cells were seeded in DMEM+Pen/Strep (with no serum & selective antibiotics) at 2,100 cells/ 3microl/well with MultiDrop Combi dispenser (Thermo Scientific, Logan, UT) onto white tissue culture treated solid bottom1536-well plates (Greiner #789173-F) and allowed to attach/recover overnight at 37 degrees C, 5% CO2. Next, 23nl/well of compound solutions in DMSO were transferred into wells with a pintool (Kalypsis, San Diego, CA). […] EC80 (relaxin at 50pM final concentration) was dispensed to the rest of the plate except columns 1&2 which were used as a negative control (EC0, buffer only), 1microl/well also. The cells were stimulated by relaxin in the presence of compounds for 30 minutes at 37 degrees C, 5% CO2. The detection reagents were prepared individually by dilution in Lysis buffer (supplied with the assay kit) just prior to dispensing. 1microl/well of cAMP-d2 and 1microl/well anti-cAMP-Eu3+-Cryptate antibodies were added simultaneously with BioRAPTR FRDtrade mark Workstation (Beckman Coulter). The plates were incubated at ambient temperature for 30 minutes and, then, FRET signal was read on Envision plate reader (PerkinElmer, Waltham, MA), at wavelengths 340nm (excitation), 615nm & 665nm (emission of donor and acceptor channels respectively).
For orientation: In qHTS, concentration-response curves come from the screen itself.
Regarding `Cc1cccc(N2C(=O)NC(=O)/C(=C\c3cnn(-c4ccccc4)c3)C2=O)c1`, the activity change, negative = inhibition is -97.1% (active). Next, `CO[C@]12CC[C@@]3(C[C@@H]1[C@](C)(O)C(C)(C)C)[C@@H]1Cc4ccc(O)c5c4[C@@]3(CCN1CC1CC1)[C@H]2O5`: -34% (inactive); `O=C1NC(=O)C(Cc2ccccc2)C(=O)N1`: 13.2% (inactive). Next, `O=C1NC(=O)C(CCOc2ccccc2)(CCc2ccccc2)C(=O)N1`: 1.73% (inactive); `Cc1ncoc1C(=O)NCC1=C(c2cccc3ccccc23)C[C@@H]2CC[C@H]1N2Cc1ccco1`: -0.31% (inactive); `CC(=CCOc1ccc2ccc(=O)oc2c1)C1=CC(=O)C(C)(C)O1`: 1.36% (inactive).

As to `CC1N=C(N)OC1c1ccccc1` (stereo not given), the activity change, negative = inhibition was 7.33% (inactive). For the compound `O=C1NC(=O)N(Cc2ccco2)C(=O)/C1=C\c1cccn1CCOc1ccccc1`, the activity change, negative = inhibition was 2.7% (inactive). In the case of `CCCCC1C(=O)NC(=O)N(C2CCCCC2)C1=O` (stereo not given), the activity change, negative = inhibition is -10.8% (inactive). Next, `CCC1(CC(C)c2ccccc2)C(=O)NC(=O)NC1=O` (stereo not given): -60.5% (active); `Cc1cc(/C=C2/C(=O)NC(=O)N(Cc3ccco3)C2=O)c(C)n1-c1ccc(C(=O)O)cc1`: 7.49% (inactive). To `c1cc2c(c(NC3=NCCCS3)c1)CCCC2` belongs 4.47% (inactive). `COc1ccc(C2C=C(C)Oc3c2c(=O)oc2ccccc32)cc1OC` (stereo not given): the activity change, negative = inhibition was -2.25% (inactive). Next, `O=C1NC(=O)N(Cc2ccco2)C(=O)/C1=C\c1ccc(-c2ccc(F)cc2)o1`: -116% (active); `O=S(=O)(O)C(F)(F)C(F)(F)C(F)(F)C(F)(F)F`: 19.3% (inactive); `C[C@H]1CN([C@@H](C)CO)C(=O)CCCn2nncc2CO[C@H]1CN(C)C(=O)Oc1cccc2ccccc12`: 3.41% (inactive).

On to `COc1cccc(N2C(=O)NC(=O)/C(=C\c3cn(C)c4ccccc34)C2=O)c1`, for which the activity change, negative = inhibition is 1.09% (inactive). As for `CCCCCCCCCCCCn1ccc(=N)cc1`, the activity change, negative = inhibition was -73.7% (active). To `CC1=C(C(=O)O)N2C(=O)[C@@H](N)[C@H]2SC1` belongs 7.08% (inactive); to `O=c1c2ccccc2nc(CBr)n1-c1ccc(Cl)cc1`, 8.62% (inactive); to `CCCOC(=O)c1cncn1C(C)c1ccccc1` (stereo not given), 12.5% (inactive).

For `C[C@H]1CN([C@@H](C)CO)C(=O)CCCn2nncc2CO[C@H]1CN(C)C(=O)Oc1ccccc1`, the activity change, negative = inhibition is -9.78% (inactive).

In the case of `CC(c1ccccc1)(c1ccccc1)c1ccncc1`, the activity change, negative = inhibition was -80.6% (active). Next, `O=C1NC(=O)N(c2ccccc2)C(=O)/C1=C/c1ccc([N+](=O)[O-])s1`: -11.7% (inactive); `COC(=O)C1=C(c2ccc(OCc3ccccc3)cc2)C[C@@H]2CC[C@H]1N2C(=O)NCc1ccc(Cl)cc1`: -0.858% (inactive).

These data come from PubChem BioAssay AID1259400 (National Center for Advancing Translational Sciences (NCATS), 2018).
